# Source: PubChem BioAssay
# In the library only some 11% were active in any assay of this set; here they are far more common.
# 3T3 cytotox: Cytotoxic Profiling in NIH 3T3 Cell Line of Diverse Libraries Using Quantitative High-Throughput Screening | NIH 3T3 viability, CellTiter-Glo ATP luminescence, 48-72 h | Potency, µM (top dose mostly 96.7 µM), for inactives: at the highest dose activity change, negative = cytotoxicity, most hits filed as inhibitors | actives 4.3% (n = 94,000) | AID 1345082, 2018; further: nearly all actives have a fitted effect of over 55% in size
#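 Cytotoxicity was measured by CellTiter-Glo ATP luminescence after 48 or 72 h compound exposure at 37 °C. Mouse NIH 3T3 fibroblasts were seeded at 400 cells/well and dosed by 23 nL pin transfer.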
# HEK293 tox: Cytotoxic Profiling in HEK 293 Cell Line of Diverse Libraries Using Quantitative High-Throughput Screening | actives 6.6% (n = 94,000) | Potency, µM (doses to about 115 µM), for inactives: at the top dose activity change, negative = cytotoxicity, usual class: inhibitors | HEK 293 viability, ATP luminescence (CellTiter-Glo), 48-72 h; further: nearly all actives have a fitted effect of over 60% in size
#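 Cytotoxicity was scored by loss of ATP-coupled luminescence (CellTiter-Glo) in HEK 293 cells. Compound treatment ran 48 or 72 hr at 37 degree Celsius, 5% CO2, 95% humidity.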
# hNpr1 antagonist: Natriuretic polypeptide receptor (hNpr1) antagonism - Primary qHTS; HEK293 hNpr1 GloSensor cGMP, ANP-stimulated luminescence; Potency, µM (top dose mostly 46.3 µM), inactives show at the highest dose activity change, negative = inhibition, hits mostly inhibitors; actives 1.6% (n = 76,000); calls by dose curve; further: nearly all actives have a fitted effect of over 60% in size
#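 Compound pre-incubated 30 min at room temperature on GloSensor-loaded HEK293 cells stably carrying hNpr1 and the pGS-40F cGMP biosensor. Stimulation uses hNppA at 0.1 nM final; luminescence is taken at baseline and 20 min post-agonist.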
# Luciferase inh: Firefly luciferase inhibition profiling of diverse chemical library using quantitative high-throughput screening; purified P. pyralis luciferase, luminescence, biochemical; Potency, µM (series often up to 115 µM), actives largely listed as inhibitors; actives 2.5% (n = 76,000); AID 1347043, 2019; further: nearly all actives have a fitted effect of over 65% in size
# Target sequence (P08659 whole entry, looked up): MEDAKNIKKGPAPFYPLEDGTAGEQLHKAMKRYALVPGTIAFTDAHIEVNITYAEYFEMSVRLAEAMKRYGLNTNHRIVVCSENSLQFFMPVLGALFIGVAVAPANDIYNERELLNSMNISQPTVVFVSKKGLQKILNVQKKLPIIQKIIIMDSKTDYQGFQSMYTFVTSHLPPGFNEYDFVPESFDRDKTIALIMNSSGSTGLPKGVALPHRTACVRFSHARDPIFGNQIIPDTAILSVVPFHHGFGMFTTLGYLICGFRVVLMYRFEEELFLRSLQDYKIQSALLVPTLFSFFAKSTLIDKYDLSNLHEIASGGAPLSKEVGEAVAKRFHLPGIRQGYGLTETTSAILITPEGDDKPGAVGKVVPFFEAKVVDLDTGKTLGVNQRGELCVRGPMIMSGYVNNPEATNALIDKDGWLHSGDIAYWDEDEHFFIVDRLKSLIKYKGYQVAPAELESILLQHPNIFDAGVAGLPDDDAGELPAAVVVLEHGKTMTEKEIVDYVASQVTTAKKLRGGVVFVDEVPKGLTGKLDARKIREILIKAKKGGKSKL
#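 Luminescence read by CCD imaging after purified firefly luciferase (10nM final) was added to substrate buffer holding 10uM D-luciferin and 10uM ATP, pH 7.5, pre-dosed with compound.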
# Starred values were filed as active, the others as inactive; i = inactive; ? = inconclusive; . = not tested or not shown; [ ] = dose if it differs, or a comment. Unless noted, the call rests on the fitted dose curve; in most records, active means well fitted curve in the direction sought with a large enough effect; inconclusive means small, poorly fitted or top-dose-only effect, or another doubt; inactive means no such curve, though single readings can be large; an effect the other way counts as inactive or inconclusive. On the % scale 0 is the no-effect control and ±100 the full control effect; potency means the concentration at half of the fitted maximal effect.
SMILES,3T3 cytotox,HEK293 tox,hNpr1 antagonist,Luciferase inh
CN1CCC(C(=O)N2Cc3ccccc3CC3(CCN(Cc4ccncc4)C3)C2)CC1 (stereo unspecified),i,4%,.,.
O=C(Cn1nc2c(cc1=O)CCCC2)N1CCN(Cc2ccccc2Cl)CC1,28µM*,?,7%,i
O=c1cc(-c2ccncc2)oc2c(-c3cccc4[nH]ccc34)nccc12,?,25µM*,-2%[70.6 µM],i
O=C(NCCc1ccc(Cl)cc1)c1ccc2nnc(C3CCOCC3)n2c1,-29%,i,.,.
COc1ccc(C)cc1NC(=O)c1cnc(-c2ccc(F)cc2)nc1-c1ccncc1,-37%,-34%,?,i
CCNC(=O)C(C)(C)Oc1nn(Cc2cccc(Cl)c2)c2ccccc12,?,?,-19%[70.6 µM],i
Cc1ccc(NC(=O)N[C@H]2C[C@@H](c3nc(-c4ccc(F)cc4)no3)N(C)C2)cc1,?,-26%[172 µM],-17%[70.6 µM],?
COc1ccc(CN2CCNc3cnc(Nc4cccnc4)cc3C2)cc1O,?,?,2%[70.6 µM],i
Cc1ccc(C2NC(=O)N(CC(=O)Nc3ccc(Br)c(C)c3)C3=C2C(=O)OC3)cc1 (stereo unspecified),35µM*,?,?,i
Cc1nn(C)c(C)c1CCN(C)C(=O)CCC[C@H]1NC[C@@H]2C[C@H]1CN(Cc1ccccc1)C2,i,2%,1%,i
Cc1cccc(NC(=O)N2CCc3c(c4ccccc4n3C)C2)c1C,?,?,-3%,i
COc1cc(F)ccc1-c1nccc2c(=O)cc(N3CCOCC3)oc12,45µM*,-6%[172 µM],2%[70.6 µM],i
O=C(NCc1ccccn1)C1c2ccccc2C(=O)N(C2CCCCC2)C12CCCCC2 (stereo unspecified),?,25µM*,-1%,i
CCCn1cc(CNC(=O)c2cc3c(s2)CCC(C)C3)cn1 (stereo unspecified),?,?,?,32µM*
COC(=O)[C@@H]1Cc2c([nH]c3ccccc23)[C@H]2C[C@@H](NCc3cccnc3)C[C@@H](c3ccc(F)cc3)N21,20µM*,22µM*,-3%,i
COc1cccc(CC(=O)N2CCC3(CC2)CC(N2CCCC2)CCO3)c1 (stereo unspecified),-24%,-18%,.,.
CN1CCCC1c1nc(C2CN(S(=O)(=O)Cc3cccc(F)c3)C2)no1 (stereo unspecified),5%,-4%,4%,i
CC1(COc2ccccc2)COc2ccc(C(=O)Nc3ccccc3)cc2N1 (stereo unspecified),?,71µM*,-6%[70.6 µM],i
Cn1ncc2c(C(=O)Nc3ccc(F)cc3)cc(-c3ccccc3C(F)(F)F)nc21,?,28µM*,.,.
Fc1ccc(CN2CC[C@H](c3nc4ccccc4s3)C2)cc1F,?,100µM*,-6%[70.6 µM],45µM*
COCc1cc(=O)n(CC(=O)Nc2cccc(F)c2)c(N2CCOCC2)n1,-17%,6%,-5%,i
Cc1ccc([S+](=O)([O-])NC2CCN(C(=O)c3ccc(-c4cncnc4)cc3)CC2)cc1,-11%,i,.,.
O=C(Cc1ccccc1)N1CCCN(c2cc(-c3ccc(Cl)cc3)[nH]n2)CC1,?,40µM*,?,i
O=C(NC1CCN(c2nccc(Nc3ccccc3Cl)n2)CC1)C1CCCC1,28µM*,?,.,.
O=C(NCCc1ccccc1F)C1CCc2nnc(C3CCN([S+](=O)([O-])c4ccccc4Cl)CC3)n21 (stereo unspecified),-15%,1%,.,.
C=CCCC(=O)N1[C@@H](c2ccco2)[C@@H](C(=O)OCC)C[C@]12CCCCN(CCOC(C)=O)C2=O,-28%,?,.,.
CN1CCCC[C@]2(C[C@H](C(=O)O)[C@H](c3ccco3)N2C(=O)c2ccco2)C1=O,?,0%,.,.
O=C(COc1ccccc1)N1CCC(n2cc(-c3nc(-c4ccccc4)no3)nn2)CC1,13µM*,?,0%,i
